In PubChem BioAssay (NCATS):
Where “and” joins values, the source holds several entries; their conditions need not be identical. Equal entries are not always repeated. Inconclusive results are not listed. Calls of active or inactive are those of the source. Unless noted, calls follow the shape of the dose curve; as a rule, active = well fitted curve in the direction sought with a large enough effect; inconclusive = small, poorly fitted or top-dose-only effect, or another doubt; inactive = no such curve, though single readings can be large; an effect the other way counts as inactive or inconclusive.

How the values were obtained:
[1] = target: Cellular tumor antigen p53 (Homo sapiens) (UniProt P04637); experiment: Primary qHTS for small molecule compounds that upregulate eGFP-tagged delta133p53alpha (in N-terminal) cells. (AID 2060322); conditions: NCI-H358 eGFP-delta133p53alpha fluorescence, 24 h; activation: stronger effect = higher value;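 also: series mostly up to about 56 µM; 0% = DMSO vehicle and 100% = reference activator; nearly all actives have a fitted effect of over 75% in size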
Chain of Cellular tumor antigen p53 (Homo sapiens) (P04637 whole entry, looked up): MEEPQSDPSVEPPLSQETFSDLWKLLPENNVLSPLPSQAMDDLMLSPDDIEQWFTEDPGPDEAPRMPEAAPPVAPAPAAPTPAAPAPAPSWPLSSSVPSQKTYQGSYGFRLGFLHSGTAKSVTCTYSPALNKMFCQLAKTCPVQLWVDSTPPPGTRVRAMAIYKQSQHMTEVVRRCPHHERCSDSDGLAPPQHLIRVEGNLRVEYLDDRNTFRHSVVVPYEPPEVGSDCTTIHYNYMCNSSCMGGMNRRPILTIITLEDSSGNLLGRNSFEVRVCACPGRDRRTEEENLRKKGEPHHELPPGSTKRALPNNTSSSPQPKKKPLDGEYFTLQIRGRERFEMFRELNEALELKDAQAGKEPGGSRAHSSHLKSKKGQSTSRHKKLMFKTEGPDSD
Summary of the method: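 NCI-H358 cells pre-induced 24 h with 10 ng/ml doxycycline to express N-terminal eGFP-delta133p53alpha, then dosed 24 h at 37C without doxycycline; fixed, Hoechst-stained, GFP intensity by laser scanning cytometry, normalized to DMSO (0%) and 57.5 uM 5-azacytidine (100%).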

[2] = target: Aldehyde dehydrogenase, mitochondrial (Homo sapiens) (UniProt P05091); experiment: qHTS for Inhibitors of the Aldehyde Dehydrogenase Family (ALDH2) Confirmatory screens (AID 2061303; active = well fitted inhibition curve with a large enough effect; title and protocol of this record describe different tests; also: nearly all actives have a fitted effect of over 45% in size; also: potency is read from the fitted curve at half-maximal effect)
[3] = target: Aldehyde dehydrogenase, mitochondrial (Homo sapiens) (UniProt P05091); experiment: qHTS for Inhibitors of the Aldehyde Dehydrogenase Family (ALDH2) Primary screen (AID 2061308); also: nearly all actives have a fitted effect of over 55% in size; also: potency is read from the fitted curve at half-maximal effect
[4] = target: Retinaldehyde dehydrogenase 3 (Homo sapiens) (UniProt P47895); experiment: qHTS for Inhibitors of the Aldehyde Dehydrogenase Family (ALDH1A3) Confirmatory screens (AID 2061311); also: nearly all actives have a fitted effect of over 60% in size; also: potency is read from the fitted curve at half-maximal effect
[5] = target: Retinaldehyde dehydrogenase 3 (Homo sapiens) (UniProt P47895); experiment: qHTS for Inhibitors of the Aldehyde Dehydrogenase Family (ALDH1A3) Validation screen (AID 2061312); also: nearly all actives have a fitted effect of over 45% in size; also: potency is read from the fitted curve at half-maximal effect
[6] = target: Retinaldehyde dehydrogenase 3 (Homo sapiens) (UniProt P47895); experiment: qHTS for Inhibitors of the Aldehyde Dehydrogenase Family (ALDH1A3) Primary screen (AID 2061315);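 also: plate controls were DMSO vehicle for no effect and reference inhibitor for full effect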
[7] = target: Aldehyde dehydrogenase 1A1 (Homo sapiens) (UniProt P00352); experiment: qHTS for Inhibitors of the Aldehyde Dehydrogenase Family (ALDH1A1) Confirmatory screens (AID 2061316); also: nearly all actives have a fitted effect of over 65% in size; also: potency is read from the fitted curve at half-maximal effect
[8] = target: Retinal dehydrogenase 2 (Homo sapiens) (UniProt O94788); experiment: qHTS for Inhibitors of the Aldehyde Dehydrogenase Family (ALDH1A2) Confirmation screens (AID 2061314); also: % is scaled to controls: 0 for no effect and ±100 for the full control effect; nearly all actives have a fitted effect of over 65% in size
[9] = BET inhibitor-based combinations targeting novel dependencies in MECOM-rearranged (r) AML: SET-2 cell line (AID 2202231); conditions: SET-2 AML cells viability, CellTiter-Glo luminescence, 48 h; viability: stronger effect = lower value, concentration not given here; also: nearly all actives have a fitted effect of over 35% in size; also: potency is read from the fitted curve at half-maximal effect;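 as to viability: plate controls were DMSO treated cells for no effect and wells without cells for full effect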
Summary of the method: (§1)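 Each compound was tested at eleven concentrations on cells seeded at 500/well. After two days' incubation, ATP-based luminescence reported viability; responses relative to DMSO and blank wells yielded AUC and cell-line-centred Z-AUC.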

[10] = BET inhibitor-based combinations targeting novel dependencies in MECOM-rearranged (r) AML: MV-4-11 cell line (AID 2202233); also: potency is read from the fitted curve at half-maximal effect; nearly all actives have a fitted effect of over 45% in size
Summary of the method: (§2)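 First, 500 cells per well were seeded; next, drugs were pinned as 11-point doses; then plates sat 48 hr in the incubator; finally CellTiter-Glo was added and luminescence read, with AUC and Z-AUC computed.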

[11] = BET inhibitor-based combinations targeting novel dependencies in MECOM-rearranged (r) AML: UCSD-AML1 cell line (AID 2202235); also: nearly all actives have a fitted effect of over 40% in size; also: potency is read from the fitted curve at half-maximal effect
Summary of the method: as §2

[12] = BET inhibitor-based combinations targeting novel dependencies in MECOM-rearranged (r) AML: AML-191 cell line (AID 2202236; also: potency is read from the fitted curve at half-maximal effect; nearly all actives have a fitted effect of over 35% in size)
Summary of the method: as §1

[13] = BET inhibitor-based combinations targeting novel dependencies in MECOM-rearranged (r) AML: AML-194 cell line (AID 2202237;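 also: plate controls were vehicle wells for no effect and wells without cells for full effect; nearly all actives have a fitted effect of over 40% in size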)
Summary of the method: as §1

COc1ccc(NC(=O)c2ccc(-c3ccc(C(N)=O)cc3C)cc2)cc1N1CCN(C)CC1
inactive: activation [1] 1.43% | Potency [2] | Potency [3] | Potency [4] | Potency [5] | Potency [6] | Potency [7]

Oc1ccc(Nc2nc(-c3ccc(Cl)cc3)cs2)cc1
active: Potency [9] 9.34 µM | Potency [10] 14.8 µM | Potency [11] 6.61 µM | Potency [12] 16.6 µM
inactive: activation [1] 24.1% | Potency [2] | Potency [3] | Potency [4] | Potency [8] | Potency [6] | Potency [13]

OC[C@@]1(O)CO[C@@H](OC[C@H]2O[C@@H](Oc3c[nH]c4ccccc34)[C@H](O)[C@@H](O)[C@@H]2O)[C@@H]1O
inactive: activation [1] -5.34% | Potency [2] | Potency [3] | Potency [6] | Potency [7]

CN1CCN(C(=O)CN[C@@H]2C[C@H]2c2ccc(OCc3ccccc3)cc2)CC1
active: Potency [2] 14.1 µM | Potency [4] 3.98 µM | Potency [5] 1.41 µM | Potency [7] 20.1 µM
inactive: activation [1] 68.2%

Cn1cc(-c2ccc3ncc(Cc4ccc5ncccc5c4)n3n2)cn1
inactive: activation [1] 15.2% and 9.55% | Potency [2] | Potency [3] | Potency [6] | Potency [7] | viability [9] 105% | Potency [11]
active: Potency [10] 18.6 µM | Potency [12] 13.2 µM

O=c1nc(-c2ccccn2)sc2ccccc12
active: Potency [3] 15.8 µM | Potency [5] 2.82 µM | Potency [7] 1.13 µM
inactive: activation [1] -10.5% | Potency [2] | Potency [8] | Potency [6]

COc1cc2ncc(-c3ccccc3)nc2cc1OC
inactive: activation [1] -16.1% | Potency [2] | Potency [3] | Potency [8]
